Compounds with a hit are over-represented: about 3.4% of the library has one in this group of screens.
Wnt act – activates Wnt/beta-catenin signaling in a reporter cell assay; activation, % at 9.35 µM; 1.2% of 300,000 active; activator, plate reader; in the data active means activation above about 30%, passing the limit was not always enough; inconclusive means no clear call, values can overlap the other calls;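 further: 0% = neutral control wells and 100% = positive control wells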
miR-122 sensor – blocks miR-122 activity in Huh7 sensor cells; Huh7 miR-122 Renilla luciferase sensor, 48 h; neutral wells = 0, positive control = 100; activation (reporter increase), % at 12.5 µM; 0.3% of 340,000 active;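 active means mean replicate activation score at least 90 and every replicate individually at or above 90; inconclusive means only one of the two criteria met; inactive means neither criterion met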;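 further: higher luciferase means less miR-122 activity so hits act as miR-122 inhibitors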
esBAF inh – inhibitors of esBAF chromatin remodeling in mouse ES cells. Bmi1-luciferase knock-in reporter, 24 h; 100% = twice the neutral-well signal. reporter increase, % at 12.5 µM. 2% of 350,000 active. AID 602393; in the data active means activation above about 40%; inconclusive means no clear call, values can overlap the other calls;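 further: 0% = median of the plate's neutral control wells and 100% = double that signal; a rise in the Bmi1 reporter signal indicates esBAF inhibition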
MITF act – increases MITF-driven TRPM1 promoter luciferase signal. SK-MEL-5 TRPM1-promoter luciferase, 24 h; % of positive control, neutral wells = 0. activation, % at 12.5 µM. 0.75% of 300,000 active;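 active means mean activation of at least 80% with every replicate also reaching 80%; inconclusive means mean reaches 80% but some replicate falls short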;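 further: 0% = neutral control wells and 100% = parthenolide positive control wells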
Env fusion inh – inhibitors of HIV Env-mediated cell fusion. HeLa-JRFL Env/CEM21 cell fusion, luciferase. inhibition, % at 12.3 µM. 1.1% of 360,000 active. AID 651610;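 active means mean replicate inhibition score of at least 50 and every replicate individually at or above 50; inconclusive means only one of the two criteria met; inactive means mean below 50 and not all replicates reaching 50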;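 further: 0% = plate neutral controls and 100% = maraviroc near 300 nM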
* marks the source's active call; other numbers are inactive results; ? = inconclusive; . = no result shown; [ ] = remark or other dose.

SMILES	Wnt act	miR-122 sensor	esBAF inh	MITF act	Env fusion inh
COc1cccc(NC(=O)N(C)C[C@@H]2OCc3ccccc3-c3c(n(C)c4ccccc34)C(=O)N([C@@H](C)CO)C[C@@H]2C)c1	.	.	8	.	57*[16.7 µM]
O=C(O)C1CCN(C(=O)CSc2nc3ccccc3s2)CC1	-1	-10	-11	6	-4
Nc1n[nH]c(N)c1N=Nc1cccc(C(F)(F)F)c1	2	-3	51*	33	-6
CO[C@H]1O[C@H](CO)[C@@H](OC(=O)Nc2ccccc2-c2ccccc2)[C@H](OC(=O)Nc2ccccc2-c2ccccc2)[C@@H]1OC(=O)Nc1ccccc1-c1ccccc1	.	.	.	.	16[16.7 µM]
C[C@H](NC(=O)c1ncn2c1c(=O)[nH]c1ccc(Br)cc12)c1ccccc1	-3	2	-5	.	57*
CC(=O)N1CCN(C(=O)c2cc3ccccc3o2)CC1	-1	-6	2	4	-1
COc1ccc(OC(F)(F)F)cc1CC1(C)C(=O)Nc2ccc(-c3ccsc3)cc21 (configuration not stated)	-2	-5	-2	.	58*
C[C@H](CO)N1C[C@H](C)[C@@H](CN(C)C(=O)Nc2ccc(C(F)(F)F)cc2)OCCCC[C@H](C)Oc2ccc(NS(=O)(=O)c3ccc(F)cc3)cc2C1=O	.	-2[16.7 µM]	3	.	70*[16.7 µM]
CC(=O)c1cccc(NC(=O)c2noc3c2CCc2ccccc2-3)c1	33*	0	17	?	-293
O=C(NCC1CCCO1)c1ccccc1 (configuration not stated)	0	-3	-6	-8	-55
C[C@@H]1CN([C@H](C)CO)C(=O)c2cc(C#CC3CC3)cnc2O[C@H]1CN(C)S(=O)(=O)c1cccc(F)c1	.	3[16.7 µM]	0	.	13[16.7 µM]
CCCc1cn(CC[C@H]2CC[C@@H](NC(=O)Nc3ccc4c(c3)OCO4)[C@H](CO)O2)nn1	.	.	-1	.	-9[16.7 µM]
CCCNC(=O)C[C@@H]1CC[C@@H]2[C@H](COc3ccc(NC(=O)Cc4cccs4)cc3C(=O)N2C)O1	.	-27[16.7 µM]	3	.	5[16.7 µM]
COc1ccc(C(=O)O/N=C(\N)c2cccc(C)c2)cc1OC	21	0	69*	65	-162
CCOc1cc(C(=O)NC(=S)Nc2nc(C)cc(C)n2)cc(OCC)c1OCC	-2	0	-3	-3	1
CN(Cc1cnn(C)c1)C(=O)c1cc(COc2c(F)cccc2F)on1	.	-5	47*	15	-2
CC(=O)c1cc(NC(=O)c2ccc(C)cc2)c(=O)oc1/C=C/N(C)C	.	-6	44*	8	.
COc1ccc(Cc2c(-c3ccccc3)nc3ccc(Br)cn23)c(C)c1	23	-3	61*	.	-68
O=C(C[C@@H]1CC[C@H]2[C@@H](COC[C@@H](O)CN2C(=O)c2ccccc2F)O1)N1CCN(c2ccccc2)CC1	.	1[16.7 µM]	-3	.	.
O=[N+]([O-])c1ccc(N=NNc2ccccc2)cc1	.	.	.	52	.
Cc1ccc(C(=O)O/N=C(\N)c2ccc(Br)cc2)cc1C	.	0	53*	55	-98
C[C@H]1CN([C@@H](C)CO)C(=O)c2cccc(NC(=O)c3nc4ccccc4s3)c2O[C@@H]1CN(C)C(=O)Nc1ccccc1	.	1[16.7 µM]	2	.	-7[16.7 µM]
CCOC(=O)c1sc(-c2ccc(Br)cc2)cc1N	?	-3	34	114*	.
O=C(Nc1ccc(C(F)(F)F)cc1)N[C@@H]1CC[C@H](CCn2cc(C3(O)CCCC3)nn2)O[C@@H]1CO	.	.	-28	.	-14[16.7 µM]
Cc1ccc(S(=O)(=O)Nc2ccc3c(c2)CC(=O)N([C@@H](C)CO)C[C@H](C)[C@H](CN(C)Cc2ccc(-c4ccccc4)cc2)O3)cc1	.	-10[16.7 µM]	1	.	15[16.7 µM]
SMILES	Wnt act	miR-122 sensor	esBAF inh	MITF act	Env fusion inh
CCOc1ccc(C(=O)N2CCc3ccccc32)cc1	-1	-5	50*	.	-19
C[C@@H]1CN([C@H](C)CO)S(=O)(=O)c2ccc(-c3cccnc3)cc2O[C@H]1CN(C)C(=O)C1CCCCC1	.	10[16.7 µM]	2	.	20[16.7 µM]
C[C@H](CO)N1C[C@H](C)[C@H](CN(C)C(=O)C2CCCCC2)OCCCC[C@H](C)Oc2ccc(NC(=O)Nc3ccc4c(c3)OCO4)cc2C1=O	.	-9[16.7 µM]	5	.	78*[16.7 µM]
CNC[C@H]1OCCCC[C@H](C)Oc2ccc(NS(=O)(=O)c3c(C)noc3C)cc2C(=O)N([C@H](C)CO)C[C@H]1C	.	9[16.7 µM]	-6	.	3[16.7 µM]
c1cncc(-c2noc(-c3cccc4ccccc34)n2)c1	16	-1	58*	54	.
Cc1cccc(C(=O)OCC(=O)NCc2ccco2)c1	1	14	0	12	66*
O=C(Cc1ccc(Cl)cc1)Nc1ccc(N2CCN(C(=O)c3ccco3)CC2)cc1	-2	-8	-3	.	.
Cn1c(SCc2ccccc2Cl)nnc1-c1cnccn1	.	-1	68*	80	-128
CCc1nc2ccccc2c(C(=O)Oc2cccc3cccnc23)c1C	.	-6	27	.	80*
COc1ccc([Si](C)(C)[C@@H]2[C@@H](CCO)O[C@]3(C(=O)N(Cc4ccccc4)c4ccc(N5C(=O)c6cccc7cccc5c67)cc43)[C@H]2C)cc1	.	.	.	.	64*[16.7 µM]
COc1cccc(NC(=O)C[C@H]2CC[C@@H]3[C@@H](COc4ccc(NC(C)=O)cc4C(=O)N3C)O2)c1	.	-7[16.7 µM]	3	.	-17[16.7 µM]
C[C@@H]1CN([C@H](C)CO)C(=O)c2cc(C#CC3CCCCC3)cnc2O[C@@H]1CN(C)C	.	-9[16.7 µM]	-3	.	16[16.7 µM]
CCc1ccc(CNCCNC(=O)c2ccco2)cc1	42*	-6	36	-7	.
O=C(c1cccnc1)N1CC[C@@H]2[C@H]1c1cc(C#Cc3cccnc3)ccc1N[C@@H]2CO	.	3[16.7 µM]	1	.	.
COc1ccc(OC)c(S(=O)(=O)N2CCC3(CC2)OCCN3S(=O)(=O)c2cccs2)c1	-5	107*	6	4	16
O=C(NCCc1cnn(-c2ccccc2)c1)c1cc(COc2c(F)cccc2F)on1	38*	.	.	46	11
S=c1nc(-c2ccccc2)oc2c1CCCC2	74*	4	.	56	-474
O=C(C[C@H]1C[C@H]2c3cc(NC(=O)C4CCOCC4)ccc3O[C@H]2[C@H](CO)O1)NCc1ccccc1F	.	-2[16.7 µM]	-2	.	13[16.7 µM]
CC(=O)c1ccc(OCc2cc(C(=O)NC(C)c3cnn(C)c3)no2)cc1 (configuration not stated)	20	.	11	29	-234
Cc1cccc(NC(=O)C2CCN(S(=O)(=O)c3ccc4c(c3)OCCO4)CC2)n1	1	.	1	-10	.
C[C@H]1CCCCO[C@H](CN(C)S(=O)(=O)c2cn(C)cn2)[C@@H](C)CN([C@@H](C)CO)C(=O)c2cc(NS(=O)(=O)c3ccc(Cl)cc3)ccc2O1	.	0[16.7 µM]	9	.	-34[16.7 µM]
COc1ccc(OC)c(NC(=O)COc2ccc3c(c2)CCC3)c1	-2	.	10	18	70*
C[C@@H]1CN([C@H](C)CO)S(=O)(=O)c2ccc(-c3ccccc3)cc2O[C@@H]1CN(C)Cc1ccccc1	.	35[16.7 µM]	-1	.	65*[16.7 µM]
COc1cc(NC2c3ncccc3C(=O)N2Cc2ccco2)cc(OC)c1 (configuration not stated)	.	-6	-7	-8	60*
O=C(C[C@@H]1CC[C@H]2[C@@H](COC[C@@H](O)CN2C(=O)Nc2ccccc2)O1)NC1Cc2ccccc2C1	.	-2[16.7 µM]	5	.	.
CC(C)(C)Cc1nnc(NC(=O)c2ccc3c(c2)OCO3)s1	15	-1	46*	68	-17
CC(OC(=O)c1cccs1)C(=O)NCc1ccccc1 (configuration not stated)	53*	1	-8	-8	13
